Bioassay records deposited in PubChem BioAssay by National Center for Advancing Translational Sciences (NCATS).
An excerpt weighted towards active compounds, which were near 9.4% of everything screened.
Rab9 promoter act: qHTS Assay for Rab9 Promoter Activators. Huh7 Rab9 promoter-luciferase reporter, luminescence, 24 h. 320,000 compounds, 2.8% hits. Potency, µM (series often up to 9.22 µM), for the others: top-dose activation, negative = inhibition, usual class: activators. AID 485297, 2010; also: % of control where 0% means no effect; nearly all actives have a fitted effect of over 60% in size
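Luciferase signal after 10 min detection reagent at ambient indicates Rab9 promoter upregulation; stably transfected Huh7 cells were treated 24 h with compound in DMSO at 37 °C, 5% CO2.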
SMN2 splice enh: qHTS Assay for Enhancers of SMN2 Splice Variant Expression; HEK293 SMN2-luciferase splicing reporter, luminescence, 30-36 h; Potency, µM (top dose mostly 46.1 µM), inactives show at the top dose activity change, positive = activation, usual class: activators; 210,000 compounds, 2.8% hits; also: % of control where 0% means no effect; nearly all actives have a fitted effect of over 55% in size
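qHTS luciferase splicing reporter: luminescence rises when SMN2 exon 7 is included in transfected HEK293 cells. Compound exposure lasted 30-36 h at 37C, with 4.5 mM final sodium butyrate as control, followed by a ONE-Glo read.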
ELG1 repair inh: qHTS screen for small molecules that inhibit ELG1-dependent DNA repair in human embryonic kidney (HEK293T) cells expressing luciferase-tagged ELG1. HEK293T ELG1-luciferase reporter, luminescence, 16 h; DNA damage induced by 5-fluorouridine. 330,000 compounds, 2.3% hits. Potency, µM (top dose mostly 46.1 µM), for inactives: at the highest dose activity change, negative = inhibition, most hits filed as inhibitors. AID 504467, 2011; also: % is scaled to controls: 0 for no effect and ±100 for the full control effect; nearly all actives have a fitted effect of over 55% in size
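HEK293T cells expressing luciferase-tagged ELG1 (2,000/well) received 5-Fluorouridine plus compound or DMSO for 16 hr at 37 °C. Luciferase was read by ONE-Glo luminescence after 30 min at room temperature.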
ELG1 genotox: qHTS screen for small molecules that induce genotoxicity in human embryonic kidney (HEK293T) cells expressing luciferase-tagged ELG1; HEK293T ELG1-luciferase reporter, luminescence, 16 h; Potency, µM (titrated, usually from 46 µM), inactives show top-dose activity change, positive = activation, hits mostly activators; 330,000 compounds, 1.3% hits; AID 504466, 2011; also: % of control where 0% means no effect; nearly all actives have a fitted effect of over 60% in size
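16 hr compound incubation (37 °C, 5% CO2) of HEK293T cells carrying luciferase-tagged ELG1; luciferase then measured by ONE-Glo luminescence after 30 min at RT.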
NPC1 prom act: qHTS Assay for NPC1 Promoter Activators. Huh7 NPC1 promoter luciferase reporter, 24 h. Potency, µM (doses to about 9.22 µM), for inactives: at the highest dose activation, actives largely listed as activators. 320,000 compounds, 2.4% hits. AID 485313, 2010; also: % of control where 0% means no effect; nearly all actives have a fitted effect of over 60% in size
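Stable NPC1-promoter luciferase Huh7 line; cpd (DMSO) 24 h, 37 °C, 5% CO2; Amplite luciferase reagent 10 min RT; luminescence readout. qHTS format.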
FLuc modulator: qHTS profiling assay for firefly luciferase inhibitor/activator using purifed enzyme and Km concentrations of substrates (counterscreen for miR-21 project). Potency, µM (top dose mostly 57.5 µM), without a hit: top-dose activity change, negative = inhibition, usual class: inhibitors. 360,000 compounds, 6.9% hits. Luciferin 4-monooxygenase (Photinus pyralis), P08659. purified FLuc, Km substrates, luminescence inhibition;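 also: plate controls were vehicle for no effect and reference inhibitor for full effect; nearly all actives have a fitted effect of over 55% in size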
Target sequence (P08659 whole entry, looked up): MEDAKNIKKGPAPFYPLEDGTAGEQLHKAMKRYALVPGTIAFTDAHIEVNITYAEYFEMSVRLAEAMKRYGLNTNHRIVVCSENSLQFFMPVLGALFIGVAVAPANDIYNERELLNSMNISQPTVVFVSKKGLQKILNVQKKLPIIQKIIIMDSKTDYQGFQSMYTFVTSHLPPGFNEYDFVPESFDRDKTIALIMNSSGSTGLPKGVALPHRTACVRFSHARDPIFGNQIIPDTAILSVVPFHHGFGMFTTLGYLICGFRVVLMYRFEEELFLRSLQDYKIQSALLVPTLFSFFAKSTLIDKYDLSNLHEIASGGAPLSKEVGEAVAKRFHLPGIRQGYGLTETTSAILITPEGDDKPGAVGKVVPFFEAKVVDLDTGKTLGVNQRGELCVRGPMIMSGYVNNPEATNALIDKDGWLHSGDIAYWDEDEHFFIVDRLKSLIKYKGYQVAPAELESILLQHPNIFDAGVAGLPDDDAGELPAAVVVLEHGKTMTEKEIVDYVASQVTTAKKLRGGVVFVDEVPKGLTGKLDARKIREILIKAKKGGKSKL
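Purified P. pyralis luciferase, 10 nM final, with Km-level 10 uM D-luciferin and 10 uM ATP in 50 mM Tris acetate pH 7.5, 10 mM Mg acetate, 0.01% Tween-20, 0.05% BSA; 6-point qHTS titration about 60 µM downward; luminescence read.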
Numbers without * were called inactive; ? = inconclusive; . = not tested or not shown; ! = not confirmed by another sample; [ ] = dose if it differs, or a comment. Calls follow the shape of the dose curve; as a rule, active = well fitted curve in the direction sought with a large enough effect; inconclusive = small, poorly fitted or top-dose-only effect, or another doubt; inactive = no such curve, though single readings can be large; an effect the other way counts as inactive or inconclusive. Potency is read from the fitted curve at half-maximal effect.

SMILES | Rab9 promoter act | SMN2 splice enh | ELG1 repair inh | ELG1 genotox | NPC1 prom act | FLuc modulator
O=C(O)c1ccc2c(c1)C(=O)N(CCc1c[nH]c3ccccc13)C2=O | 3.2µM* | . | ? | ? | 2.5µM* | 17µM*
CC(C)Nc1nnc(SCC(=O)c2c(N)n(Cc3ccccc3)c(=O)n(C)c2=O)s1 | -9% | -36% | 18µM* | -5% | -1% | -1%
Cc1ccc(NC(=O)Cn2c(=O)n(Cc3ccco3)c(=O)c3oc4ccccc4c32)cc1C | . | . | . | . | . | 8%
Cc1ccccc1-n1c(SCC(=O)c2ccccc2)nnc1-c1ccc(F)cc1 | . | . | . | . | . | -9%
CNc1nc(-c2ccc3c(c2)CCN3C(=O)c2ccccc2F)c(C)s1 | 11% | . | ? | 1% | 9% | 15µM*
O=c1[nH]c(=S)[nH]c2sc3c(c12)CCCCCC3 | -2% | . | -6% | 1% | 1% | -17%
C/C(=N\NC(=O)c1ccncc1)c1ccc2ccccc2c1O | . | -38%[9.22 µM] | . | . | . | .
C[C@@H](CNC(N)=O)NC(N)=O | . | -16%[9.22 µM] | . | . | . | .
CC1(CC(=O)N/N=C/c2ccc(-c3ccc(C(=O)O)cc3)o2)OCCO1 | -12% | 0% | -2% | 4% | -4% | ?
O=C(Cn1ncc2c([nH]c3ccccc32)c1=O)Nc1cccc(C(F)(F)F)c1 | . | . | . | . | . | 0%
CCCC12CN3CC(CCC)(CN(C1)C3c1ccc(OCc3ccccc3)cc1)C2=O (configuration not stated) | . | 1% | . | . | . | 0%
O=C(CN1C(=O)COc2ccc(S(=O)(=O)N3CCCCCC3)cc21)N1CCN(c2ccc(Cl)cc2)CC1 | . | 11% | . | . | . | -8%
O=C(NC(=O)c1ccccc1)Nc1ccccc1 | 0.63µM* | . | ? | ? | 0.45µM* | ?
C/C(CC(=O)N1CCCC1)=N\NC(=O)c1cc2ccccc2cc1O | 1% | . | 0% | -9% | 14% | 15µM*
CC1CCc2nc3sc4c(c3c(N)c2C1)CCCC4 (configuration not stated) | 25% | ? | ? | 3% | ? | 3.8µM*
CCOC(=O)/C(=C/c1c(C)n(C)c2ccc([N+](=O)[O-])cc12)C(C)=O | -6% | -10% | 13µM* | -1% | 7% | -4%
Cc1cc(-c2ccccc2)nc(N/N=C/c2cccnc2)n1 | 1% | . | -21% | -2% | 5% | 12µM*
COc1cc(NC(=O)CC(c2ccc(C)cc2)N2Cc3ccccc3C2=O)cc(OC)c1 (configuration not stated) | . | . | . | . | . | 4%
CC1CCC(C(C)C)C(OC(=O)Cn2c(-c3ccccc3)[n+](C)c3ccccc32)C1 (configuration not stated) | -56% | -94% | 6.5µM* | -11% | -38% | 2%
O=C(CN1C(=O)c2cccnc2Oc2ccc(Cl)cc21)NCCCc1ccccc1 | -6% | . | 18µM* | -12% | -1% | -10%
COc1cc(C(=O)O/N=C(\N)c2ccccn2)cc(OC)c1OC | 28% | . | ? | ? | 23% | -19%
C#Cc1cccc(NC(=O)c2ccc3c(c2)C(=O)N(Cc2cccnc2)C3=O)c1 | -5% | . | 17% | 1% | 3% | 13µM*
CC(=O)c1cccc(NC(=O)CCC2CCCC2)c1 | 26% | ? | ? | 3% | 28% | ?
Cc1cc(N/N=C/c2ccccc2O)c2ccccc2n1 | -4% | . | -6% | 11% | 4% | 15µM*
CCCCNC(=O)C1CCC(CNS(=O)(=O)c2ccc(Cl)cc2)CC1 (configuration not stated) | . | . | . | . | . | -5%
SMILES | Rab9 promoter act | SMN2 splice enh | ELG1 repair inh | ELG1 genotox | NPC1 prom act | FLuc modulator
O=C(NCCc1ccccc1)c1ccc2c(c1)CCN2S(=O)(=O)c1ccccc1 | . | 1% | . | . | . | 3%
O=C(NC(=O)c1ccccc1)C1=C(N2CCCC2)COC1=O | 1.3µM* | . | ? | ? | 2.2µM* | ?
O=C(CSc1nc2ccccc2s1)c1cc2ccccc2o1 | . | 0% | . | . | . | 17µM*
CCOC(=O)C1CCCN(C(=O)c2ccc3c(c2)N(C)C(=O)/C(=C/c2ccccc2Cl)S3)C1 (configuration not stated) | -5% | . | 15µM* | -10% | -6% | -12%
Cc1cc2nc(-c3ccc(OCc4ccc(F)cc4)cc3)cc(C(F)(F)F)n2n1 | . | -6% | . | . | . | -8%
N#C/C(=C\c1ccc(-c2ccccc2)o1)C(=O)Nn1cnnc1 | -1% | -2% | -7% | 1% | -1% | 19µM*
Cc1ccccc1OCc1ccc(C(=O)N2CC(C)OC(C)C2)o1 (configuration not stated) | 3% | . | -28% | -3% | 5% | 0%
Cc1cc(C)c(NN=c2c(=O)c3ccccc3c2=O)c(C)c1 | 1.8µM* | 13µM* | ? | ? | 2.8µM* | 0.95µM*
CCOC(=O)C1CCCN(C(=O)c2ccc3c(c2)N(Cc2ccc(Cl)cc2)C(=O)c2ccccc2S3=O)C1 (configuration not stated) | . | -11% | . | . | . | -1%
CC(=O)C(=Cc1cc(C)n(-c2ccccc2)c1C)C(C)=O | 2% | 17% | 1% | -1% | -9% | 19µM*
O=C(O/N=C/c1ccc(Cl)cc1)C1CCCCC1 | 1% | . | -3% | -2% | 1% | 2.7µM*
CCOC(=O)c1c(C)oc2c1c(C=NCC1CCCO1)c(O)c1ccccc12 (configuration not stated) | -3% | 25% | -3% | -11% | 0% | 9.5µM*
COc1ccc(CCn2c3c(c(=O)[nH]c2=O)C(NC(=O)c2ccc(C(C)(C)C)cc2)(C(F)(F)F)C(=O)N3)cc1OC (configuration not stated) | . | 0% | . | . | . | ?
COc1ccc(C(=O)/C(=C\c2ccco2)N2C=CC=CC2=C(C#N)C#N)cc1 | -41% | -67% | ? | -8% | -29% | -15%
C[C@]12C[C@H](O)C3[C@@H](CCC4=CC(=O)CC[C@@]43C)[C@@H]1CC[C@@H]2C(=O)CO (some centres not stated) | . | -33% | . | . | . | .
N#Cc1c(NC(=O)c2cnccn2)sc2c1CCCC2 | ? | 10µM* | ? | ? | 18% | 6µM*
CN1CCSc2ccc(C(=O)Nc3ccc(Cl)cc3)cc21 | 3.5µM* | . | ? | ? | 2.8µM* | ?
COc1ccc(C(=O)Nn2c(SCC(=O)c3ccccc3)nc3ccccc3c2=O)cc1 | 0.56µM* | -45% | ? | ? | 1.4µM* | 6.7µM*
COc1ccc(-n2nc(C(=O)Nc3ccc(Cl)cn3)c3c4ccccc4n(C)c3c2=O)cc1Cl | . | -4% | . | . | . | 4%
CCOC(=O)c1c(NC(=O)c2cc3nc(-c4ccc(Br)cc4)cc(C(F)(F)F)n3n2)sc(C(C)=O)c1C | . | . | . | . | . | -6%
O=C(NCc1ccccc1)c1cccc(COc2cc(Cl)ccc2Cl)c1 | 3.2µM* | 13µM* | ? | ? | 2.5µM* | ?
Cc1ccc(C)c(N=Nc2nc3ccccc3n2C)c1 | 2µM* | ? | ? | ? | 3.2µM* | 0.95µM*
